Counter-ions that a name gives are not always drawn. Values without a mark were called inactive.
Test system: Vero E6 infected with SARS-CoV-2
Assay: inhibition of SARS-CoV-2 cytopathic effect; higher = more antiviral protection, active = above 15
Details: 48 h

Row | SMILES | inhibition of SARS-CoV-2 cytopathic effect (1 nM) [%] | inhibition of SARS-CoV-2 cytopathic effect (8.33 nM) [%] | inhibition of SARS-CoV-2 cytopathic effect (100 nM) [%] | inhibition of SARS-CoV-2 cytopathic effect (833.33 nM) [%] | inhibition of SARS-CoV-2 cytopathic effect (10000 nM)
1 | O=C1CCc2ccc(OCCCCN3CCN(c4cccc(Cl)c4Cl)CC3)cc2N1 [aripiprazole] | 5.18 | -2.79 | 1.15 | -1.05 | -5.25%
2 | C[C@@]12CC[C@@H]3[C@@](CC[C@H]4[C@@]3(C)CCC[C@@]4(C)C(=O)O)(CC1=O)C2 [isosteviol] | -1.01 | 3.07 | -0.69 | 0.69 | 1.55%
3 | CC(C)CCNc1ncccc1C(=O)N1CCN(Cc2ccccc2)CC1 | 0.16 | 0.21 | 1.38 | 0.33 | -0.35%
4 | OC(CN1CCN(c2cccc(Cl)c2)CC1)C(c1ccccc1)c1ccccc1 (stereo not given) | 2.69 | 4.95 | 2.68 | 1.94 | 3.63%
5 | O=C(CN1CCN(Cc2ccc3c(c2)OCO3)CC1)N1c2ccccc2Sc2ccccc21 [fenoverine] | 0.16 | -2.81 | 4.98 | -0.47 | -3.71%
6 | CC1(C)S[C@@H]2[C@H](NC(=O)[C@H](C(=O)O)c3ccsc3)C(=O)N2[C@H]1C(=O)O [ticarcillin] | -0.59 | -1.04 | -1.79 | 0.92 | -2.66%
7 | O[C@@H]1[C@H](O)[C@@H](CCl)O[C@H]1n1cnc2c(NC3CC4CCC3C4)ncnc21 (mixture of isomers) [5'-chloro-5'-deoxy-ENBA-(+/-)] | -4.47 | -2.02 | 0.3 | 3.77 | -3.73%
8 | COc1ccc(S(=O)(=O)Nc2cccnc2Nc2ccc(O)cc2)cc1 | 1.18 | 4.25 | 1.28 | 0.22 | 1.62%
9 | CCCCCCCCCCCCc1ccc(S(=O)(=O)Nc2nncs2)cc1 | -0.85 | 0.48 | -0.22 | -2.3 | -0.65%
10 | C=Cc1c(C)c2cc3nc(c(CC(=O)O)c4[n-]c(cc5nc(cc1[n-]2)C(C)=C5CC)c(C)c4C(=O)O)[C@@H](CCC(=O)O)[C@@H]3C.[Cu+2] [chlorophyllin-copper] | -0.37 | 2.9 | -1.68 | -0.25 | -2.81%
11 | CCN(CC)CCOc1ccc2c(c1)C(=O)c1cc(OCCN(CC)CC)ccc1-2 [tilorone] | -0.99 | 0.89 | 1.34 | 0.62 | 24.9% (active)
12 | CO/N=C(\C(=O)N[C@@H]1C(=O)N2C(C(=O)O)=C(Cn3ccc(=N)n3CCO)CS[C@H]12)c1csc(N)n1 [Cefoselis sulfate] | 0.33 | -3.45 | -1.18 | -1.56 | 1.21%
13 | c1ccc2c(c1)Sc1ccccc1N2C[C@H]1CN2CCC1CC2 [levomequitazine] | -10.3 | -6.41 | -8.62 | -7.33 | -13.9%
14 | CN(C)CCCCSC(=N)N | -2.5 | -3.4 | -2.41 | 1.23 | 2.12%
15 | Nc1nccc(-c2ccc3noc(-c4ccc(Cl)cc4)c3c2)n1 [PIM-1-Inhibitor-2] | 0.72 | -0.19 | 3.66 | 0.83 | 0.56%
16 | CNC1CC(N)C(O)C(OC2OC(CO)C(O)C3OC4(OC(C(N)CO)C(O)C(O)C4O)OC23)C1O (stereo not given) [Hygromycin B] | -0.42 | -1.63 | -0.49 | -1.13 | 1.46%
17 | N#CC(c1ccnc(OCc2ccc(CN3CCOCC3)cc2)n1)c1nc2ccccc2s1 (stereo not given) | -1.68 | 0.15 | 1.92 | 2.82 | 6.87%
